Results published in PubChem BioAssay (NCATS).
Active and inactive are the calls of the source. Calls come from the whole dose curve; as a rule, active = well fitted inhibition curve with a large enough effect; inconclusive = small, poorly fitted or top-dose-only effect; inactive = flat fitted curve, though single readings scatter.

These molecules were tested against Flap endonuclease 1 (Homo sapiens) (UniProt P39748) (assay: qHTS Validation Assay for the Inhibitors of Human Flap endonuclease 1 (FEN1) (AID 488816)). Settings: FEN1 nuclease activity, fluorogenic DNA substrate; series mostly up to 57.1 µM.
Chain of Flap endonuclease 1 (Homo sapiens) (P39748 whole entry, looked up, the tested form may be a part): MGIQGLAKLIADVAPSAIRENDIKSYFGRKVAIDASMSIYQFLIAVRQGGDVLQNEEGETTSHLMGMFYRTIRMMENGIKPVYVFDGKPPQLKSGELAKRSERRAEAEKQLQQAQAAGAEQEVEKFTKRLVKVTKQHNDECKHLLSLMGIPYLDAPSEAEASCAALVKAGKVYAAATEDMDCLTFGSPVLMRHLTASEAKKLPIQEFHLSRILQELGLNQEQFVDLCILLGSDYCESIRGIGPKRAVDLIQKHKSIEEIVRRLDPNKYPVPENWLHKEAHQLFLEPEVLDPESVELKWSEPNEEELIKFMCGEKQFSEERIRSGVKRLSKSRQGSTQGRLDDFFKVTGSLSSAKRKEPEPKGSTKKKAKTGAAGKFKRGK
Description: The major human flap endonuclease FEN1 is an efficient structure-specific enzyme that recognizes and cleaves a 5'-unannealed DNA flap. It belongs to the RAD2 family nucleases, which are involved in DNA metabolism and are highly conserved in prokaryotes and eukaryotes. FEN1 is a key enzyme in DNA replication, repair and maintenance of genomic stability. 5'-flap removal by FEN1 is critical for Okazaki fragment processing during lagging strand DNA synthesis, long-patch base excision repair (LP BER), and regulating or facilitating recombination events. […] Deletion of the yeast FEN1 gene, i.e. rad27, results in an increased frequency of short DNA (3-32 bp) repeats, micro- and mini-satellite formation, trinucleotide repeat expansion, spontaneous recombination events, and a severe growth defect in association with cell cycle arrest in late S/G2 phase. […] Cells from fen1-/- blastocysts show increased apoptotic cell death after ionizing radiation treatment, and chicken cells lacking the fen1 gene are hypersensitive to DNA alkylating agents, e.g. methylmethane sulfonate (MMS) and N-methyl-N'-nitro-N-nitrosoguanidine (MNNG), as well as hydrogen peroxide.
FEN1 is found to be increased in many human cancers, including lung, brain cancer, gastric cancer, prostate cancer, pancreatic cancer and breast cancer. […] In particular, elevation of FEN1 in hormone refractory human prostate cancer cells correlates with resistant to various anticancer agents including ionizing radiation, doxorubicin, paclitaxel and vinblastine.
Three uL of reagents (buffer in column 3 and 4 as negative control and 10 nM FEN1 in columns 1, 2, and 5-48) were dispensed into 1,536-well black solid-bottomed plate. Compounds (23 nL) were transferred via Kalypsys pin tool equipped with 1536-pin array (10 nL slotted pins, V&P Scientific, San Diego, CA). The plates were then incubated for 15 min at room temperature, and 1 uL substrate (50 nM final concentration) were added to start the reaction read twice at 0 min read and 15 min on ViewLux reader. Throughout the screen, reagent bottle and all liquid lines were chilled and made light-tight to minimize reagent degradation. All screening operations were performed on a fully integrated robotic system (Kalypsys, San Diego, CA) containing one RX-130 and two RX-90 anthropomorphic robotic arms (Staubli, Duncan, SC). Library plates were screened starting from the lowest and proceeding to the highest concentration, and a "double-dipping" step of the highest concentration was required to access higher concentrations of compounds. Vehicle-only plates, with DMSO being pin-transferred to the entire column 5-48 compound area, were inserted uniformly at the beginning and the end of each library in order to monitor for and record any shifts in the background, which can be affected by reagent dispensers or loss in enzyme activity overtime. Screening data was corrected, normalized, and concentration-effect relationships were derived by using publicly-available curve fitting algorithms developed in-house (http://ncgc.nih.gov/pub/openhts). A four parameter Hill equation was fitted to the concentration-response data by minimizing the residual error between the modeled and observed responses.

Structure (SMILES)	outcome
CC(C)OC(=O)C(C)(C)Oc1ccc(C(=O)c2ccc(Cl)cc2)cc1	inactive
COc1ccccc1N1CCN(CCCNc2cc(=O)n(C)c(=O)n2C)CC1	inactive
CCCCCN(C)CCC(O)(P(=O)(O)O)P(=O)(O)O	inactive
NC(N)=Nc1nc(CSCC/C(N)=N/S(N)(=O)=O)cs1	inactive
Cc1cccc(C)c1OCC(C)N (configuration not stated)	inactive
CCCCC1C(=O)N(c2ccccc2)N(c2ccccc2)C1=O	inactive
CC(=O)N[C@@H](CS)C(=O)O	inactive
CC(=O)O[C@]1(C(C)=O)CC[C@H]2[C@@H]3C=C(Cl)C4=CC(=O)[C@@H]5C[C@@H]5[C@]4(C)[C@H]3CC[C@@]21C	inactive
O=c1c(-c2ccc(O)cc2)coc2cc(O)ccc12	inactive
C[N+](C)(C)CCCCCC[N+](C)(C)C	inactive
NCCS	inactive
COc1cccc(-c2cc(=O)c3ccccc3o2)c1N	inactive
CC1=C(/C=C/C(C)=C/C=C/C(C)=C/C(=O)Nc2ccc(O)cc2)C(C)(C)CCC1	inactive
CCN1CCC[C@H]1CNC(=O)c1cc(S(N)(=O)=O)ccc1OC	inactive
CCCNC(=O)NS(=O)(=O)c1ccc(Cl)cc1	inactive
CC/C(=C(\c1ccccc1)c1ccc(OCCN(C)C)cc1)c1ccccc1	inactive
Clc1ccc(Cn2c(CN3CCCC3)nc3ccccc32)cc1	inactive
O=C1NCC2(CCN(CCc3ccccc3)CC2)O1	inactive
O=C1NC(=O)C(c2ccccc2)(c2ccccc2)N1	inactive
CC1(C)CCC2=C(O1)c1ccccc1C(=O)C2=O	inactive
O=c1cc(-c2ccc(O)cc2)oc2cc(O)cc(O)c12	inactive
CCN(CC)CCOC(=O)c1ccc(N)cc1	inactive
